The test system of test [1] is WaGa. The test can be described thus: qHTS assay to identify novel small-molecules to repurpose for Merkel cell carcinoma treatment (AID 1296009). Note: % is set by controls: 0 for no effect and ±100 for the full control effect; nearly all actives have a fitted effect of over 60% in size. As to conditions: MCC and control cell lines, CellTiter-Glo viability, 72 h; series mostly up to 46 µM. The essentials:
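qHTS format: cells treated with library compounds in DMSO across 8 (NPC) or 11 (MIPE) concentrations. Readout after 72 hr at 37 degree celsius was CellTiter-Glo luminescence.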

In test [2] the test system is C33A. The test can be described thus: Primary qHTS to identify gynecologic anti-cancer compounds using libraries of approved drugs and bioactive compounds (AID 1345084). Note: nearly all actives have a fitted effect of over 55% in size. Note: potency is the fitted concentration of half-maximal effect. As to conditions: Gynecologic cancer cell panel viability, ATPlite luminescence, 48 h; series mostly up to 57.5 µM. Put shortly:
(§1)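 Five-concentration response, 48 h; readout is ATP-driven luciferase luminescence.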
Background: qHTS replaces the single test concentration by a dilution series.

In test [3] the test system is CASKI. The description is as above. As to conditions: Gynecologic cancer cell panel viability, ATPlite luminescence, 48 h; series mostly up to 57.5 µM. The essentials: as §1
In general terms: In ATP-based viability assays light output follows the ATP content of the culture.

For test [4], the system named is Es-2. The test is described as above. As to conditions: Gynecologic cancer cell panel viability, ATPlite luminescence, 48 h; series mostly up to 57.5 µM. Put shortly:
as §1

The test system of test [5] is HeLa. Described as above. The note with it: Gynecologic cancer cell panel viability, ATPlite luminescence, 48 h; series mostly up to 57.5 µM. Put shortly: as §1
Test [6] deals with Hek293T. Described as above. As to conditions: Gynecologic cancer cell panel viability, ATPlite luminescence, 48 h, control line for the selectivity index; series mostly up to 57.5 µM. Put shortly: as §1
Test [7] has as its system JEG-3. The description is as above. As to conditions: Gynecologic cancer cell panel viability, ATPlite luminescence, 48 h; series mostly up to 57.5 µM. Put shortly: as §1
The test system of test [8] is OV90. The description is as above. As to conditions: Gynecologic cancer cell panel viability, ATPlite luminescence, 48 h; series mostly up to 57.5 µM. The essentials: as §1
The test system of test [9] is PA-1. The test is described as above. The note with it: Gynecologic cancer cell panel viability, ATPlite luminescence, 48 h; series mostly up to 57.5 µM. Put shortly: as §1
The test system of test [10] is SKOV3. The description is as above. The note with it: Gynecologic cancer cell panel viability, ATPlite luminescence, 48 h; series mostly up to 57.5 µM. The essentials: as §1
Test [11] concerns Tov-21-G. The description is as above. The note with it: Gynecologic cancer cell panel viability, ATPlite luminescence, 48 h; series mostly up to 57.5 µM. Put shortly: as §1
Test [12] has as its system Tov112D. The test is described as above. The note with it: Gynecologic cancer cell panel viability, ATPlite luminescence, 48 h; series mostly up to 57.5 µM. Put shortly: as §1
A short description of test [13]: Drug repurposing screens with cells derived from glioblastoma tumor samples (AID 1345199). For activity, negative = cell killing: % is set by controls: 0 for no effect and ±100 for the full control effect. Note: nearly all actives have a fitted effect of over 40% in size. Note: potency is the fitted concentration of half-maximal effect. The note with it: GBM patient neurospheres viability, ATP luminescence, 48 h. Put shortly:
(§2)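 Four patient lines of CD133+ GBM neurospheres were screened at several concentrations; hits were retested in those lines plus three slower-growing GBM lines, using 48-hour treatment and ATP-based viability.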

The test system of test [14] is astro. The test is described as above. As to conditions: viability, ATP luminescence, 48 h; series mostly up to 45.9 µM. The essentials:
as §2

The target of test [15] is Nuclear receptor subfamily 1 group I member 2 (Rattus norvegicus) (UniProt Q9R1A7). Kind of test: qHTS assay for small molecule activators of the rat pregnane X receptor (rPXR) signaling pathway (AID 651751; call rule not given here; note: 0% is about no effect). As to conditions: rPXR reporter cells, luciferase (One-Glo), 24 h.
The nature of test [16]: qHTS assay for small molecule activators of the human pregnane X receptor (PXR) signaling pathway (AID 720659; call rule not given here; note: 0% is about no effect).
In test [17] the test system is CAOV3. The test can be described thus: Primary qHTS to identify gynecologic anti-cancer compounds using libraries of approved drugs and bioactive compounds (AID 1345084). Note: nearly all actives have a fitted effect of over 55% in size. Note: potency is the fitted concentration of half-maximal effect. As to conditions: Gynecologic cancer cell panel viability, ATPlite luminescence, 48 h; series mostly up to 57.5 µM. The essentials: as §1
Where [18] appears, read: at 45.9 µM (top of the series), tumour line B.
Setting [19] is: at 45.9 µM (top of the series), tumour line D.
The mark [20] stands for this setting: at 46 µM (top of the series), tumour line A.

Where “and” joins values, the source holds several entries; their conditions need not be identical. Equal values may be shown once. A number with no mark means an inactive call. Records with an inconclusive call do not appear. Calls of active or inactive are those of the source. Unless noted, calls come from the whole dose curve; as a rule, active = well fitted curve in the direction sought with a large enough effect; inconclusive = small, poorly fitted or top-dose-only effect, or another doubt; inactive = no such curve, though single readings can be large; an effect the other way counts as inactive or inconclusive.

Sequence of Nuclear receptor subfamily 1 group I member 2 (Rattus norvegicus) (Q9R1A7 whole entry, looked up): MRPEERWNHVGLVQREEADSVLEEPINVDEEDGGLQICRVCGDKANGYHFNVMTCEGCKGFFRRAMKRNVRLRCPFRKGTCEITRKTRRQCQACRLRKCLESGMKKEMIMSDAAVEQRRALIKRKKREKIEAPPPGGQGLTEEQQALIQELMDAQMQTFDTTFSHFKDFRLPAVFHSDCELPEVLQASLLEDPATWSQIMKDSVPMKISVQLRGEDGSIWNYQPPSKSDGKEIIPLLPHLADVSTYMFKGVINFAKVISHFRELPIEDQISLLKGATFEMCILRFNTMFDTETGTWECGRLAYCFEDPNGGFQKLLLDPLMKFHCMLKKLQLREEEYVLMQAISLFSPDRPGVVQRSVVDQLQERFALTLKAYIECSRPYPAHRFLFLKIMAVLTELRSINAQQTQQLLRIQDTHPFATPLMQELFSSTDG

`CN1CCC(O)(c2ccc(F)cc2)C(C(=O)c2ccc(F)cc2)C1` (stereo not given): the Potency entry in test [1], in test [2], in test [4], in test [5], in test [8] and in test [9] was “inactive” throughout. Besides, the Potency result in test [11] and in test [12] was “inactive” in each case. In addition, the result in test [3], in test [6], in test [7] and in test [10] was inactive. For the same compound, the Potency is 12.6 µM (active) in test [13] (tumour line A) and 28.2 µM (active) in test [13] (tumour line B).
As to `COP(=S)(OC)Oc1ccc(SC)c(C)c1`, the Potency entry in test [1], in test [2], in test [4], in [5], in test [8] and in test [11] was “inactive” in each case. The Potency result in [12] and in test [14] was “inactive” in each case. Also, the outcome in test [3], in test [6], in test [7], in test [10] and in test [16] was inactive. For the same compound, the activity, negative = cell killing in [13] (setting [18]) is -12.6%; in test [13] (setting [19]), -10.9%; in [13] (setting [20]), -25.3%. In addition, the max response in test [15] was -3.65% and 2.94%.
For the compound `CCCN(CCC)C(=O)Cc1c(-c2ccc(Cl)cc2)nc2ccc(Cl)cn12`, the Potency entry in [1], in [2], in [4], in test [5], in test [11] and in [12] was “inactive” in each case. Moreover, the call in test [3], in test [6], in test [7] and in test [10] was inactive. In addition, the activity, negative = cell killing in [13] (setting [18]) was -4.08%. For the same compound, the Potency in [13] (tumour line A) is 10 µM (active).
For the compound `Nc1nc(N)nc(NC2CC2)n1`, the Potency entry in test [1], in test [2], in test [4], in [5], in test [8] and in [9] was “inactive” in each case. The Potency result in test [11], in test [12] and in [14] was “inactive” throughout. In addition, the outcome in test [3], in test [6], in test [7], in [10] and in test [16] was inactive. Besides, the activity, negative = cell killing in [13] (setting [18]) was -5.44%; in test [13] (setting [19]) it was -12.5%. For the same compound, the max response in test [15] is 2.97%.
Consider `NNc1ccccc1`, for which the Potency result in [1], in test [2], in test [4], in test [5], in [8] and in test [9] was “inactive” in each case. The Potency entry in test [11], in [12] and in [14] was “inactive” in each case. Moreover, the call in test [3], in [6] and in test [7] was inactive. Also, the activity, negative = cell killing is -3.46% in test [13] (setting [18]); -1.72% in test [13] (setting [19]); -20.5% in test [13] (setting [20]); 11.9% in [13] (at 46.1 µM (top of the series), tumour line C).
As for `COP(=S)(OC)Oc1cc(Cl)c(Cl)cc1Cl`, the Potency entry in test [1], in [2], in [4], in [5], in test [8] and in [9] was “inactive” in each case. Moreover, the Potency result in [11] and in test [12] was “inactive” each time. For the same compound, the compound was classed as inactive in test [3], in test [6], in test [7], in test [10] and in [16]. In addition, the activity, negative = cell killing in test [13] (setting [18]) was 10.9% and 7.75%; in test [13] (setting [19]) it was -10.8% and 1.81%; in test [13] (setting [20]) it was -24.7% and -15.3%. The max response in [15] is 1.25%.
Turning to `CCN[C@@H](C)Cc1cccc(C(F)(F)F)c1`, the Potency entry in [1], in [2], in [4], in [5], in test [8] and in [9] was “inactive” throughout. Further, the Potency entry in test [11], in test [12] and in [14] was “inactive” in each case. The result in test [3], in test [6], in [7] and in test [10] was inactive. Moreover, the activity, negative = cell killing was 2.77% in test [13] (at 91.6 µM (top of the series), tumour line B) and -1.09% in test [13] (at 91.6 µM (top of the series), tumour line D).
In the case of `C[C@]12CC[C@@H]3c4ccc(OC(=O)N(CCCl)CCCl)cc4CC[C@H]3[C@@H]1CC[C@@H]2OP(=O)(O)O`, the Potency result in [1], in test [2], in test [4], in [5], in test [8] and in test [9] was “inactive” in each case. Also, the Potency entry in [11] and in [12] was “inactive” each time. In addition, the call in test [3], in test [6], in [7] and in test [10] was inactive. Moreover, the activity, negative = cell killing in test [13] (setting [18]) is -5.05%; in test [13] (setting [19]), -6.53%. Further, the Potency in test [14] was 10 µM (active).
`O=C(CCCN1CCC2(CC1)C(=O)NCN2c1ccccc1)c1ccc(F)cc1`: the Potency entry in test [1], in test [2], in test [4], in [5], in test [9] and in test [11] was “inactive” in each case. The Potency result in test [12] and in test [14] was “inactive” in each case. Moreover, the outcome in test [3], in test [6], in test [7] and in test [10] was inactive. In addition, the Potency is 2.24 µM (active) in [13] (tumour line A) and 12.6 µM (active) in test [13] (tumour line D).
Take `COc1cc(CC(C)N)cc(OC)c1OC` (stereo not given): the Potency result in [1] and in test [14] was “inactive” in each case. Moreover, the compound was classed as inactive in [17], in [3], in test [6] and in [7]. Moreover, the Potency is 15.8 µM (active) in [4], 1.58 µM (active) in test [5], 2.51 µM (active) in [9] and 0.708 µM (active) in test [11]. The activity, negative = cell killing was -12% in test [13] (at 108 µM (top of the series), tumour line B) and -16.2% in test [13] (at 108 µM (top of the series), tumour line D).
As to `CCN(CCO)CCn1c(Cc2ccccc2)nc2c1c(=O)n(C)c(=O)n2C`, the Potency entry in test [1], in [2], in [4], in [5], in test [9] and in test [11] was “inactive” in each case. Besides, the Potency entry in test [12] and in test [14] was “inactive” each time. Further, the call in test [3], in test [6] and in [7] was inactive. In addition, the figures for the activity, negative = cell killing in [13] (setting [18]) and in test [13] (setting [19]) were -6.5% and -3.15%, respectively.
With `CC(=O)NC1CCSC1=O` (stereo not given), the Potency entry in test [1], in [2], in [4], in [5], in [8] and in test [9] was “inactive” each time. The Potency entry in [11] and in test [12] was “inactive” each time. Also, the outcome in test [3], in test [6], in test [7] and in test [10] was inactive. In addition, the activity, negative = cell killing in test [13] (at 21.2 µM (top of the series), tumour line B) is -5.98%; in [13] (at 21.2 µM (top of the series), tumour line D), 7.84%; in [13] (at 21.3 µM (top of the series), tumour line A), -12.3%; in test [13] (setting [18]), -16.4%; in [13] (setting [19]) it was -12.7%.
On to `Nc1ccc([As](=O)(O)O)cc1`, for which the Potency entry in [1], in [2], in [4], in [5], in [8] and in [9] was “inactive” in each case. The Potency result in test [11] and in test [12] was “inactive” in each case. In addition, the outcome in test [3], in [6], in test [7] and in test [16] was inactive. Besides, the activity, negative = cell killing was -5.35% in [13] (setting [18]), -5.12% in test [13] (setting [19]) and -21.8% in test [13] (setting [20]). Moreover, the max response in test [15] is 3.51%.

The values are drawn from PubChem BioAssay (NCATS).
